# Bioassay records: PubChem BioAssay, National Center for Advancing Translational Sciences (NCATS)
# HTT aggregate: reduces HttQ103-GFP aggregates in PC12 cells | actives 1.1% (n = 220,000) | PC12 HttQ103-GFP aggregates, Acumen cytometry, 40 h | AID 1688 | Potency, µM (series often up to 46.1 µM), for the others: at the top dose activity change, negative = inhibition, usual class: inhibitors; also: % is scaled to controls: 0 for no effect and ±100 for the full control effect; nearly all actives have a fitted effect of over 60% in size
#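 Multiplexed with ATP-based cell death, this channel scores GFP aggregates in PC12 cells expressing inducible HTTex1-Q103-GFP. Induction used 100 nM tebufenozide; compounds were tested in concentration series.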
# ALDH1A1 block: ALDH1A1 (human) enzyme inhibition; P00352; Purified ALDH1A1, NADH fluorescence, propionaldehyde substrate; AID 1030; actives 7.3% (n = 220,000); Potency, µM (doses to about 75.3 µM), for the others: top-dose activity, negative = inhibition, hits mostly inhibitors; active = well fitted inhibition curve with a large enough effect, not every such curve was filed as active; inconclusive = small, poorly fitted or top-dose-only effect, or another doubt; inactive = no such curve, though single readings can be large or run the other way;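 also: plate controls were no enzyme wells and a reference inhibitor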
# Target sequence (P00352 whole entry, looked up): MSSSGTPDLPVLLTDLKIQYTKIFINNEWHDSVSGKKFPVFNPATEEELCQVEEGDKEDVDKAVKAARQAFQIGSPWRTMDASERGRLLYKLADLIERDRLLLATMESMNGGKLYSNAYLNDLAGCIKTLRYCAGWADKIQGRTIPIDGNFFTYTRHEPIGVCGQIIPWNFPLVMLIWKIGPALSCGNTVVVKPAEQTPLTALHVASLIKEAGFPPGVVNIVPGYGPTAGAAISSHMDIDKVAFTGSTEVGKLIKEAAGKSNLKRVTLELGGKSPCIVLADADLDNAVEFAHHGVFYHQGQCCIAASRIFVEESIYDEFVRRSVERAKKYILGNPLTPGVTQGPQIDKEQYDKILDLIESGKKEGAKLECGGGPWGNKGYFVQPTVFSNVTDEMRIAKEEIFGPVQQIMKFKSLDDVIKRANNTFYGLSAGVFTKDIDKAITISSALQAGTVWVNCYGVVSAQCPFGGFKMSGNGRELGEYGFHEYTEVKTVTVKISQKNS
# Lamin A splicing: modulators of lamin A splicing | HeLa LMNA splicing GFP/RFP minigene ratio, 48 h | Potency, µM (highest dose often 46.1 µM), inactives show at the highest dose ratio change, negative = inhibition, hits mostly inhibitors | actives 0.01% (n = 200,000); active = well fitted inhibition curve with a large enough effect in the signal ratio, with a control signal flat, not every such curve was filed as active; inconclusive = small, poorly fitted or top-dose-only effect, or effect the other way, or a change in a side signal; the % refers to the signal ratio; also: % is scaled to controls: 0 for no effect and ±100 for the full control effect
#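 S3 HeLa stable clones carrying a lamin A-EGFP splicing minigene plus DsRed2 were seeded at 600 cells/well in Opti-MEM with 2% FBS, pin-dosed and incubated 48 h at 37°C. Acumen cytometry (488 nm) gave the GFP/RFP total-intensity ratio.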
# HPGD inh: HPGD (human) dehydrogenase inhibition. Potency, µM, for the others: at the top dose activity change, negative = inhibition, most hits filed as inhibitors. actives 4.3% (n = 150,000). AID 894. purified HPGD, NADH fluorescence kinetic, PGE2 substrate; active = well fitted inhibition curve with a large enough effect, not every such curve was filed as active; inconclusive = small, poorly fitted or top-dose-only effect, or another doubt; inactive = no such curve, though single readings can be large or run the other way; also: % is scaled to controls: 0 for no effect and ±100 for the full control effect
#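 NADH formation kinetics: reaction with 30 uM PGE2 and 1 mM NAD+ (final), 20 nM enzyme, Tris-HCl pH 8 with Tween 20, after 15 min compound preincubation at room temperature. Fluorescence change, last versus first of five reads.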
# HTT ATP protect: Huntington cell model cytoprotection by ATP luminescence; PC12 HTT-Q103 induced, cytoprotection, ATP luminescence, 40 h; Potency, µM (titrated, usually from 56.4 µM), inactives show cytoprotection (ATP increase), hits mostly activators; actives 0.14% (n = 230,000); AID 1471; also: % of control where 0% means no effect; nearly all actives have a fitted effect of over 45% in size
#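 Compounds were screened for protection of PC12 cells against cell death after tebufenozide induction (100 nM final) of mutant Huntingtin exon 1 (Q103) fused to GFP.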
# Active calls of the source: *; ? = inconclusive; · = no result shown; [ ] = dose if it differs, or a comment. Compounds with a hit are over-represented: about 8.8% of the library has one in this group of screens. Unless noted, calls follow the shape of the dose curve; as a rule, active = well fitted curve in the direction sought with a large enough effect; inconclusive = small, poorly fitted or top-dose-only effect, or another doubt; inactive = no such curve, though single readings can be large; an effect the other way counts as inactive or inconclusive. Potency is read from the fitted curve at half-maximal effect.
SMILES,HTT aggregate,ALDH1A1 block,Lamin A splicing,HPGD inh,HTT ATP protect
Cc1nnc(SCc2nc3sc4c(c3c(=O)[nH]2)CCCC4)n(N)c1=O,-5%[9.22 µM],22µM*,?,·,-1%[10 µM]
COc1cc(CCC(=O)Nc2cccc(S(=O)(=O)N(C)C)c2)cc(OC)c1OC,-8%,0%,?,-1%,-33%[0.074 µM]
Cc1sc2nc(CN3CCOCC3)nc(N3CCC(C(N)=O)CC3)c2c1C,-2%,1%,3%,-5%,4%[10 µM]
CC1CCN(S(=O)(=O)c2cnc(Cl)c(Br)c2)CC1,?,0.13µM*,13%,-15%,·
COC1=C(OC)C(=O)C(CCCCCCCCCCO)=C(C)C1=O,?,·,?,·,-381%
Cc1cccc(NC(=O)Cn2c(O)c(N=NC(=O)c3ccccc3O)c3ccccc32)c1,-3%,13µM*,6%,-7%,26%[10 µM]
Cn1c(SCC(=O)Nc2ccc3nc(SCC(=O)N4CCCC4)sc3c2)nnc1-c1ccc(N)cc1,-4%,13µM*,17%,8.9µM*,-10%
O=C(c1ccc(N2CCCCC2)c([N+](=O)[O-])c1)N1CCN(c2ccccn2)CC1,-21%,?,·,·,-31%
Cc1ccc(NC(=O)c2cnc(SCC(=O)N3CCCc4ccccc43)n(C)c2=O)cc1C,·,·,-6%[46 µM],·,·
COC(=O)[C@@]1(Cc2ccc(F)cc2)[C@@H]2C(=CC(=O)[C@H]2CC(=O)C(=O)N2CCCC2)CN1C(=O)c1ccccc1,·,-6%,·,-11%,-32%
COC(=O)NC(CC(C)=O)c1cccs1 (stereo unspecified),·,?,·,·,8%[10 µM]
CCNS(=O)(=O)c1ccc(CCC(=O)O)cc1,9%,22%,-11%[46 µM],·,·
CCOc1ccc(-c2c(C#N)c(N)nc3sc(C(=O)c4ccccc4)c(N)c23)cc1,-6%[9.22 µM],·,·,·,9%[10 µM]
O=C(CO/N=C/c1ccc(OC(F)F)cc1)NC1CCCCCC1,3%,-1%,?,·,-6%
CC(C)CC(=O)Nc1ccc(-c2nnn(CC(=O)NCc3ccco3)n2)cc1,2%[9.22 µM],-4%,-21%[46 µM],·,5%[10 µM]
O=C(Cl)c1cccc([N+](=O)[O-])c1,·,11µM*,·,-6%,4%
O=C(c1ccc2c(c1)OCO2)C1CCCN(C(=O)NCc2ccccc2)C1 (stereo unspecified),-17%[9.22 µM],-8%,?,·,17%[10 µM]
CCc1cccc(N2C(=O)CS(=O)(=O)C23C(=O)N(Cc2ccccc2)c2ccc(C)cc23)c1 (stereo unspecified),·,·,6%[46 µM],·,·
Cc1onc(-c2ccccc2Cl)c1C(=O)NC(=S)Nc1ccc(C(C)C)cc1,8%[9.22 µM],20µM*,-5%[46 µM],·,11%[10 µM]
COc1cccc(CN(C)C(=S)Nc2ccc(C)c(C)c2)c1,-24%,0%,·,·,-18%
O=C1c2cccnc2C(=O)N1Cc1ccccc1,-9%,7%,2%,-15%,22%[10 µM]
CCCCNC(=O)c1ccc(N2CCOCC2)c(NS(=O)(=O)c2ccc(OC)cc2)c1,25%,8.9µM*,6%,-12%,-18%[10 µM]
c1ccc(-c2csc(Nc3ccc4c(c3)OCCO4)n2)cc1,-8%,24µM*,?,-21%,-51%
CCn1c(Cc2cccn2C)nnc1SCC(=O)c1ccc(C)cc1,1%[9.22 µM],10µM*,3%,?,27%[10 µM]
O=C(Cn1nc(Cl)nc1Cl)c1ccc2c(c1)OCCO2,-3%,1.1µM*,-4%,-5%,7%[0.074 µM]
COC(=O)c1ccc(COn2nnc3ccccc32)cc1,10%,-11%,-9%[9.22 µM],·,-26%
COc1ccc(S(=O)(=O)n2nc(C)c(S(=O)(=O)N3CCCCC3)c2C)cc1,·,·,-6%[46 µM],·,·
CCOC(=O)c1[nH]nc2c1C(=O)N(Cc1ccccc1)C2=O,23%,?,?,8.9µM*,-15%
O=C(Nc1ccc(O)cc1)c1cc(S(=O)(=O)N2CCCC2)ccc1Cl,-25%,4.5µM*,?,·,3%
Cc1ccc(S(=O)(=O)Nc2ccc(Br)cc2/C=N/n2cnnc2)cc1,2.2µM*,28µM*,-24%,-3%,-26%
